Results filed as inconclusive are left out. The source made the active and inactive calls. Calls come from the whole dose curve; as a rule, active = well fitted inhibition curve with a large enough effect; inconclusive = small, poorly fitted or top-dose-only effect; inactive = flat fitted curve, though single readings scatter.
What was measured:
Experiment in all cases: qHTS profiling for inhibitors of Plasmodium falciparum proliferation (AID 504749); note: nearly all actives have a fitted effect of over 60% in size
Conditions in all cases: P. falciparum in erythrocytes, SYBR Green DNA, 72 h; series mostly up to 12.8 µM
AA1029 = system: AA1029
Summary of the method: (§1)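 SYBR Green fluorescence (ex 485 nm, em 535 nm) reports parasite DNA after 72 h compound exposure of infected red cells at 0.3% parasitemia, 2.5% hematocrit; signal normalized to 0.29 uM artemisinin and vehicle wells.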

CP185 = system: CP185
Summary of the method: as §1

CP194 = system: CP194
Summary of the method: as §1

CP201 = system: CP201
Summary of the method: as §1

CP215 = system: CP215
Summary of the method: as §1

CP260 = system: CP260
Summary of the method: as §1

CP266 = system: CP266
Summary of the method: as §1

CP286 = system: CP286
Summary of the method: as §1

CP297 = system: CP297
Summary of the method: as §1

CP305 = system: CP305
Summary of the method: as §1

CP315 = system: CP315
Summary of the method: as §1

CP325 = system: CP325
Summary of the method: as §1

CP329 = system: CP329
Summary of the method: as §1

DIV30 = system: DIV30
Summary of the method: as §1

HB3 = system: HB3
Summary of the method: as §1

TAB113 = system: TAB113
Summary of the method: as §1

AS120 = system: AS120
Summary of the method: as §1

ECU = system: ECU
Summary of the method: as §1

P94_40 = system: P94_40
Summary of the method: as §1

PAD = system: PAD
Summary of the method: as §1

Measured: Potency
Potency is the fitted concentration of half-maximal effect.

C[C@@]12CC[C@H]3[C@@H](CCC4=CC(=O)CC[C@]43C)[C@H]1CC[C@H]2C(=O)CO
inactive: AA1029 | CP185 | CP194 | CP201 | CP215 | CP260 | CP266 | CP286 | CP297 | CP305 | CP315 | CP325 | CP329 | DIV30 | HB3

CO[C@H]1[C@H](O[C@H]2O[C@@H](C)[C@@H](O[C@@H]3C[C@](C)(O)[C@H](OC(=O)CC(C)C)[C@H](C)O3)[C@@H](N(C)C)[C@@H]2O)[C@@H](CC=O)C[C@@H](C)[C@@H](O)/C=C\C=C/C[C@@H](C)OC(=O)C[C@H]1OC(C)=O
inactive: TAB113

Cc1cccc(C)c1NC(=O)[C@H](C)N
inactive: AA1029 | AS120 | CP185 | CP260 | CP286 | ECU | HB3 | P94_40 | PAD | TAB113
active: CP297 5.1 µM

CCOC(=O)[C@H](CCc1ccccc1)N[C@@H](C)C(=O)N1[C@H](C(=O)O)C[C@H]2CCC[C@@H]21
inactive: AA1029 | AS120 | CP185 | CP194 | CP201 | CP215 | CP260 | CP266 | CP286 | CP305 | CP315 | CP325 | ECU | HB3 | P94_40 | PAD | TAB113

C[C@H](N[C@@H](C)COc1ccccc1)[C@H](O)c1ccc(O)cc1
inactive: AA1029 | AS120 | CP185 | CP194 | CP201 | CP215 | CP260 | CP286 | CP305 | CP315 | CP325 | CP329 | DIV30 | ECU | HB3 | P94_40 | PAD | TAB113

CO[C@]1(NC(=O)C2SC(=C(C(N)=O)C(=O)O)S2)C(=O)N2C(C(=O)O)=C(CSc3nnnn3C)CS[C@H]21 (stereo partly drawn)
inactive: AA1029 | AS120 | CP185 | CP194 | CP201 | CP215 | CP260 | CP266 | CP286 | CP297 | CP305 | CP315 | CP325 | CP329 | DIV30 | ECU | HB3 | P94_40 | PAD | TAB113

CN1C(=O)C[C@H](c2ccccc2)C1=O
inactive: AA1029 | CP194 | CP201 | CP215 | CP260 | CP266 | CP286 | CP297 | CP305 | CP315 | CP325 | CP329 | DIV30 | ECU | HB3 | P94_40 | PAD

C=CCN1C(=CCO)[C@H]2C[C@H]3[C@@H]1CC[C@@]31c3ccccc3N3C=C4[C@@H]5N(/C=C/2[C@H]31)c1ccccc1[C@]51CC[C@H]2[C@H]1C[C@@H]4/C(=C/CO)N2CC=C
inactive: AA1029 | AS120 | CP185 | CP194 | CP201 | CP215 | CP260 | CP266 | CP286 | CP297 | CP305 | CP315 | CP325 | CP329 | DIV30 | ECU | HB3 | P94_40 | PAD | TAB113

COc1cc(N)c(Cl)cc1C(=O)N[C@H]1CCN(CCCOc2ccc(F)cc2)C[C@H]1OC
active: CP260 3.16 µM | CP286 3.55 µM | P94_40 3.16 µM
inactive: CP215 | CP266 | CP297 | CP315

COC(=O)C1=C(C)NC(C)=C(C(=O)OC(C)C)[C@H]1c1cccc2nonc12
inactive: CP185 | CP266 | DIV30 | PAD

C[C@H](Oc1ccccc1)C(=O)N[C@@H]1C(=O)N2[C@@H]1SC(C)(C)[C@@H]2C(=O)O
inactive: AA1029 | AS120 | CP185 | CP194 | CP201 | CP215 | CP260 | CP266 | CP286 | CP297 | CP305 | CP315 | CP325 | CP329 | DIV30 | ECU | HB3 | P94_40 | PAD | TAB113

CCC(=O)O[C@@H]1[C@H](C)O[C@H](O[C@H]2[C@@H](N(C)C)[C@H](O)[C@@H](O[C@@H]3[C@@H](CC=O)C[C@@H](C)[C@@H](O)/C=C\C=C/C[C@@H](C)OC(=O)C[C@@H](OC(=O)CC)[C@H]3OC)O[C@H]2C)C[C@]1(C)O
inactive: AS120 | DIV30 | ECU | HB3 | PAD | TAB113

COc1cc2nc(N3CCN(C(=O)[C@@H]4CCCO4)CC3)nc(N)c2cc1OC
inactive: AA1029 | AS120 | CP185 | CP194 | CP201 | CP215 | CP260 | CP286 | CP297 | CP305 | CP315 | CP325 | CP329 | DIV30 | ECU | HB3 | P94_40 | PAD | TAB113

CNC[C@H](O)c1ccc(OC(=O)C(C)(C)C)c(OC(=O)C(C)(C)C)c1
inactive: AA1029 | AS120 | CP185 | CP194 | CP201 | CP260 | CP266 | CP286 | CP297 | CP305 | CP325 | CP329 | DIV30 | ECU | HB3 | P94_40 | PAD | TAB113

O=C1O[C@H](CN2CCOCC2)CN1/N=C\c1ccc([N+](=O)[O-])o1
inactive: CP194 | CP201 | CP215 | CP266 | CP297 | CP305 | CP315 | CP325 | CP329 | DIV30

C[N+]12CCC(CC1)[C@@H](OC(=O)C(O)(c1ccccc1)c1ccccc1)C2
inactive: AA1029 | AS120 | CP185 | CP260 | CP266 | CP286 | CP297 | CP325 | CP329 | ECU | HB3 | P94_40 | PAD | TAB113

CC[N+](CC)(CC)CC[C@](O)(c1ccccc1)C1CCCCC1
inactive: AA1029 | AS120 | CP185 | CP194 | CP201 | CP215 | CP266 | CP297 | CP305 | CP315 | CP325 | CP329 | DIV30 | ECU | P94_40 | PAD | TAB113

COc1ccc(C[C@@](C)(N)C(=O)O)cc1OC
inactive: AA1029 | AS120 | CP185 | CP194 | CP201 | CP215 | CP260 | CP266 | CP286 | CP297 | CP305 | CP315 | CP325 | CP329 | DIV30 | ECU | HB3 | P94_40 | PAD | TAB113

CC(=O)O[C@]1(C(C)=O)CC[C@@H]2[C@@H]3C=C(C)C4=CC(=O)CC[C@@]4(C)[C@H]3CC[C@]21C
inactive: AA1029 | AS120 | CP185 | CP194 | CP201 | CP215 | CP260 | CP266 | CP286 | CP297 | CP305 | CP315 | CP325 | CP329 | DIV30 | ECU | HB3 | P94_40 | PAD | TAB113

CC(=O)[C@@]1(O)CC[C@H]2[C@H]3C[C@@H](C)C4=CC(=O)C=C[C@]4(C)[C@@]3(F)[C@@H](O)C[C@]21C
inactive: AA1029 | AS120 | CP185 | CP194 | CP201 | CP215 | CP260 | CP286 | CP297 | CP305 | CP315 | CP325 | CP329 | DIV30 | ECU | HB3 | P94_40 | PAD | TAB113

NS(=O)(=O)c1cc2c(cc1Cl)N[C@@H](CC1CCCC1)NS2(=O)=O
inactive: AA1029 | AS120 | CP185 | CP194 | CP201 | CP215 | CP260 | CP266 | CP286 | CP297 | CP305 | CP315 | CP325 | CP329 | DIV30 | ECU | HB3 | P94_40 | PAD | TAB113

CC1(C)O[C@@H]2C[C@H]3[C@H]4C[C@H](F)C5=CC(=O)CC[C@]5(C)[C@@H]4[C@H](O)C[C@]3(C)[C@]2(C(=O)CO)O1
inactive: AA1029 | AS120 | CP185 | CP194 | CP201 | CP260 | CP266 | CP286 | CP297 | CP305 | CP315 | CP325 | CP329 | DIV30 | ECU | HB3 | P94_40 | PAD | TAB113

O=C(NC[C@@H](O)CO)c1c(I)c(C(=O)NC[C@@H](O)CO)c(I)c(N(CCO)C(=O)CO)c1I
inactive: AA1029 | AS120 | CP185 | CP194 | CP201 | CP215 | CP260 | CP286 | CP297 | CP305 | CP315 | CP325 | CP329 | DIV30 | ECU | HB3 | PAD | TAB113

CC(=O)[C@@H]1CC[C@@H]2[C@@H]3C[C@H](C)C4=CC(=O)CC[C@@]4(C)[C@H]3[C@H](O)C[C@]21C
inactive: AA1029 | AS120 | CP185 | CP194 | CP201 | CP215 | CP260 | CP266 | CP286 | CP305 | CP315 | CP325 | CP329 | DIV30 | ECU | HB3 | PAD | TAB113

— PubChem BioAssay (NCATS)
